High-throughput results from PubChem.
Compounds with a hit are over-represented: about 2.3% of the library has one in this group of screens.
SENP7 block: SENP7 protease inhibitors, primary screen, biochemical, luminescence, uHTS; inhibition, % at 5 µM; actives 1.5% (n = 330,000); recombinant SENP7, Z-RLRGG-aminoluciferin luminescence, 40 min;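 active = inhibition above about 50% at the single test dose, limit read from the data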
HSP90 refold inh: HSP90 inhibitors, primary screen, cell lysate, luminescence; Rabbit reticulocyte lysate, luciferase refolding luminescence, 3 h; actives 0.91% (n = 290,000); inhibition, % at 5.6 µM;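 active = inhibition above the screen-wide mean plus 3 SD, computed separately per campaign, cut at about 16% in these data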;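 note: inhibitors lower the luminescence because luciferase stays unfolded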
SENP6 inh: SENP6 protease inhibitors, primary screen, biochemical, luminescence, uHTS. Sentrin-specific protease 6 (Homo sapiens), Q9GZR1. AID 2599, 2010. Recombinant SENP6 catalytic domain, aminoluciferin luminescence. inhibition, % at 10 µM. actives 1.8% (n = 330,000);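 active = inhibition above about 50% at the single tested dose, limit read from the data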
SENP8 block-1: SENP8 protease inhibitors, primary screen, biochemical, luminescence; purified SENP8, Z-RLRGG-aminoluciferin cleavage; AID 2540, 2010; inhibition, % at 10 µM; Sentrin-specific protease 8 (Homo sapiens), Q96LD8; actives 1.2% (n = 330,000); in the data active = inhibition above about 50%
LGR2 antag: inhibitors of bursicon-induced LGR2 CRE-luciferase signal, primary screen, cell-based, HEK293, CRE-luciferase reporter, bursicon stimulation; AID 720647, 2013; bursicon-stimulated, 4 h; actives 0.35% (n = 380,000); inhibition, % at 9.99 µM; Drosophila bursicon receptor LGR2 (rickets);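 active = drop in luminescence signal, shown as inhibition above about 50% in the replicate tests, limit read from the data, passing the limit was not always enough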;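 note: agonist challenge used bursicon conditioned medium at about half maximal strength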
SENP8 block-2: human SENP8 protease inhibitors, primary screen, biochemical, fluorescence, Nedd8 protein substrate, uHTS. recombinant SENP8. AID 602440, 2012. Sentrin-specific protease 8 (Homo sapiens), Q96LD8. actives 0.64% (n = 360,000). inhibition, % at 20 µM; in the data active = inhibition mostly above about 40%, no sharp cut-off; inactive = mostly below about 27%
HSP90 confirm: HSP90 inhibitors, confirmation, cell lysate, luminescence | shares compounds with HSP90 refold inh | rabbit reticulocyte lysate, luciferase refolding luminescence, 3 h | inhibition, % at 5.9 µM | actives 64% (n = 2,300) | AID 1846, 2009; in the data active = inhibition above about 18%
FLuc counter: firefly luciferase inhibitors, HSP90 counter-screen, confirmation, artefact control for HSP90 inhibitor project, biochemical, luminescence, triplicate; shares compounds with HSP90 refold inh; purified native firefly luciferase; inhibition, % at 5.9 µM; actives 48% (n = 2,300); AID 1847, 2009;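 active = inhibition above the mean inhibition of all tested sample wells plus 3 SD, cut at about 10% in these data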
Target sequence (P08659 whole entry, looked up): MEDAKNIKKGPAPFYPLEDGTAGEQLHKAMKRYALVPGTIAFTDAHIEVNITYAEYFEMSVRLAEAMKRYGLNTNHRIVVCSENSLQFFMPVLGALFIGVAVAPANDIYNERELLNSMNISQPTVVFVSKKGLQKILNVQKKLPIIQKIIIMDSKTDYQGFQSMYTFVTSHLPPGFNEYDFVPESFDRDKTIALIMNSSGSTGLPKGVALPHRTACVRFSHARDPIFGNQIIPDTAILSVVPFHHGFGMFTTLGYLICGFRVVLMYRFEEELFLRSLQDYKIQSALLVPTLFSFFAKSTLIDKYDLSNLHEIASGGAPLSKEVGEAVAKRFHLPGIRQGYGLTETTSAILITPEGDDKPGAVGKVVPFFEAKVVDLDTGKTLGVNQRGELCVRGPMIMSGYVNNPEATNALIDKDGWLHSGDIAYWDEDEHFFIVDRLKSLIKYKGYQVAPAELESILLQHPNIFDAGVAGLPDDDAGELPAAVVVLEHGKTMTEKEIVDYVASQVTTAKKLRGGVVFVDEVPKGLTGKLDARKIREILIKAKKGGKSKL
A number is an active result; - = inactive; ? = inconclusive; . = not tested or not shown.

SMILES | SENP7 block | HSP90 refold inh | SENP6 inh | SENP8 block-1 | LGR2 antag | SENP8 block-2 | HSP90 confirm | FLuc counter
COc1ccc(NC(=O)N2CCCC(c3nc(-c4ccc(C(C)C)cc4)no3)C2)cc1 (stereo not drawn) | - | 65 | - | - | . | - | - | -
O=C(Nc1ccc(Cl)cn1)c1ccc2ccccc2n1 | - | - | - | - | . | - | . | .
COC(=O)c1cn[nH]c1NC(=S)Nc1ccc(Cl)c(Cl)c1 | - | 37 | - | - | - | - | 44 | 44
CC(C(=O)Nc1ccc(F)c(F)c1)N1CCN(C)CC1 (stereo not drawn) | - | - | - | - | - | - | . | .
CC(=O)N1[C@@H](CO)[C@@H]2c3ccccc3N(C(=O)Nc3cc(F)ccc3F)C[C@@H]21 | . | . | . | . | - | . | . | .
O=C(O)c1ccc(Nc2nc3c(s2)CCCC3)cc1 | 100 | 67 | 99 | 96 | ? | - | 91 | 80
C=C1C2(C(=O)NCc3ccco3)CCC(C2)C1(C)C (stereo not drawn) | - | 20 | - | - | . | - | - | -
C[C@H]1CN([C@@H](C)CO)C(=O)c2cccc(N(C)C)c2O[C@@H]1CN(C)S(=O)(=O)c1cccs1 | . | . | . | . | - | . | . | .
CCCc1cc(C(=O)Nc2cccnc2Cl)no1 | - | - | - | - | . | - | . | .
Cc1onc(-c2ccccc2Cl)c1C(=O)N1CCN(C(=O)c2ccco2)CC1 | - | 27 | - | - | . | - | - | -
COc1ccc(N(/N=C2\Sc3ccccc3C2=O)C(C)=O)cc1 | . | 20 | . | . | - | 52 | 73 | -
CCCNC(=O)Nc1ccc2c(c1)OC[C@@H](C)N(C(=O)CC)C[C@H](C)[C@H](OC)CN(C)C2=O | . | . | . | . | - | . | . | .
CC1(C)Cc2nc3oc4c(=O)n(CC(=O)Nc5ccccc5)cnc4c3cc2CO1 | - | - | - | - | - | - | . | .
Cc1cccc(C(=O)Nc2nc(C)c(C(=O)Nc3ccc4c(c3)CCC4)s2)c1 | - | 80 | - | - | - | - | 83 | 15
S=C(Nc1cccnc1)Nc1ccccc1Br | - | 26 | - | - | - | - | - | -
O=c1c2ccccc2nc(-c2ccc(Br)cc2)n1Cc1ccccc1 | - | - | - | - | - | - | . | .
c1cc2c(cc1Nc1nc(-c3ccc4c(c3)OCO4)cs1)OCCO2 | - | 37.4 | - | - | . | - | 23.5 | -
C=CCNc1nc(-c2ccc3c(c2)OCCO3)cs1 | 65.9 | 18.9 | 90.2 | 82.3 | - | - | 33.3 | 32.3
C[C@H]1CN([C@@H](C)CO)C(=O)c2cc(C3=CCCCC3)cnc2O[C@@H]1CN(C)Cc1ccncc1 | . | . | . | . | - | . | . | .
O=C(C(=O)c1cccnc1)c1cccnc1 | - | 20 | - | - | - | - | - | -
Cc1sc(NC(=S)Nc2ccc(F)cc2)c(C(N)=O)c1C | . | - | . | . | - | - | . | .
O=C(CCl)Nc1cccc(-c2cnc3ccccc3n2)c1 | - | - | - | - | . | - | . | .
COCCN(Cc1cc2cc3c(cc2nc1Cl)OCO3)C(C)=O | - | - | - | - | - | - | . | .
COC(=O)c1ccc(Nc2nc3ccc(C)cc3n3cnnc23)cc1 | - | 38 | - | - | - | - | 42 | 10
CCCCNC(=O)COC(=O)c1c2c(nc3ccccc13)CCC2 | - | 33 | - | - | - | - | - | -
SMILES | SENP7 block | HSP90 refold inh | SENP6 inh | SENP8 block-1 | LGR2 antag | SENP8 block-2 | HSP90 confirm | FLuc counter
CCN(CC)c1ccc(N)cc1 | - | . | - | - | . | - | . | .
C[C@@H]1CN([C@@H](C)CO)C(=O)c2cc(N(C)C)ccc2O[C@@H]1CN(C)S(=O)(=O)c1ccc(Cl)cc1 | . | . | . | . | - | . | . | .
Cc1ccccc1-c1nnc(SCc2ccccc2)o1 | - | - | - | - | . | - | . | .
COc1ccc(C(=O)Nc2ccccc2C(=O)Nc2cccc(C)n2)cc1 | - | - | - | - | - | - | . | .
O=C(C[C@@H]1CC[C@H]2[C@@H](COC[C@H](O)CN2S(=O)(=O)c2ccccc2)O1)N1CCOCC1 | . | . | . | . | - | . | . | .
O=C(C[C@@H]1CC[C@@H]2[C@H](COC[C@@H](O)CN2S(=O)(=O)c2ccccc2)O1)NCCN1CCCC1 | . | . | . | . | - | . | . | .
Cc1[nH]c2ccccc2c1C(C#N)(C#N)C1C(=O)c2ccccc2C1=O | - | 77 | - | - | - | - | 79 | -
Cc1ccc(-c2cnn3c(N4CCOCC4)cc(C)nc23)cc1 | - | 39.7 | - | - | - | - | 47.7 | 53.5
Cc1[nH]n(-c2ccccc2)c(=O)c1C(c1ccc(O)c([N+](=O)[O-])c1)c1c(C)[nH]n(-c2ccccc2)c1=O | - | 26 | 51 | - | . | 80 | - | -
COc1cccc(NC(=O)N[C@@H]2C=C[C@H](CC(=O)Nc3ccccc3)O[C@@H]2CO)c1 | . | . | . | . | - | . | . | .
CC(NC(=O)CSc1nnc(-c2cccnc2)n1N)c1ccccc1 (stereo not drawn) | - | 18 | - | - | - | - | - | -
COc1ccccc1-c1cnc2c(c1)C(=O)N([C@@H](C)CO)C[C@H](C)[C@@H](CN(C)C(=O)c1cccnc1)O2 | . | . | . | . | - | . | . | .
Cc1ccc(C(=O)NC2CCCCCCC2)c(Cl)c1 | - | 42 | - | - | 80 | - | 63 | 53
C[C@H]1CN([C@@H](C)CO)C(=O)c2cc(C#CCN(C)C)cnc2O[C@H]1CN(C)C(=O)NC1CCCCC1 | . | . | . | . | - | . | . | .
C[C@H](NC(=O)C[C@H]1C[C@@H]2c3cc(NC(=O)c4cccnc4)ccc3O[C@@H]2[C@@H](CO)O1)c1ccccc1 | . | . | . | . | - | . | . | .
C/C(=N\Nc1nc(C(=O)O)cs1)c1ccccc1 | - | 29 | - | - | - | . | - | -
Cc1ccc(C(=O)Nc2cccc(NC(=O)c3cccnc3)c2)cc1 | - | 38 | - | - | - | - | - | -
